The record followed here is PubChem BioAssay (NCATS).

Results filed as inconclusive are left out. Where a call stands in place of a potency, no number is given. Active and inactive are the calls of the source. Calls follow the shape of the dose curve; as a rule, active = well fitted curve in the direction sought with a large enough effect; inconclusive = small, poorly fitted or top-dose-only effect, or another doubt; inactive = no such curve, though single readings can be large; an effect the other way counts as inactive or inconclusive.

System in the first experiment: not listed separately
The experiment can be described thus: Primary fluorescence-based thiol-reactive (MSTI) qHTS assay for identification of artifact compounds. (AID 1845221). Also: nearly all actives have a fitted effect of over 65% in size. Also: potency is read from the fitted curve at half-maximal effect. The settings on record: MSTI thiol-reactivity probe, 1 h; series mostly up to 53.8 µM. The method, boiled down: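 Probe: MSTI 4 uM, PBS pH 7.4, 2% DMSO. Incubation 1 h, RT, light-protected. Readout fluorescence 525/598 nm.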
As for `CN(C)S(=O)(=O)c1ccc(NC(=S)N2CCC(C(O)(c3ccccc3)c3ccccc3)CC2)cc1`, the Potency result is “inactive”.

As to `NS(=O)(=O)c1ccc(N2N=C(c3ccccc3)CC2c2ccccc2)cc1` (stereo unspecified), the Potency result was “inactive”.

For the molecule `CCCCCc1ccc(/C=C/C(=O)Nc2cc(Cl)ccc2C(=O)O)cc1`, the Potency entry was “inactive”. As to `COC(=O)c1ccc2c(c1)[nH]c1ncnc(NCCCN3CCCCC3)c12`, the Potency entry was “inactive”. The same measure, in the same setting: in the case of `CC(=O)Nc1nc(C)c(-c2nc(N3CCCC(O)C3)no2)s1` (stereo unspecified) it was “inactive”; in that of `NC(=O)c1cccc2[nH]c(-c3ccc(C4CCCN4)cc3F)nc12` (stereo unspecified), “inactive”. Still for that read-out and setting: the result for `NCC1CCN(c2nccc(-c3ccc4ccccc4c3)n2)CC1` reads “inactive”; that for `C[C@@H](c1ccc2nccn2c1)n1nnc2ncc(-c3cnn(C)c3)nc21`, “inactive”.

As for `Cc1[nH]c(/C=C2\C(=O)Nc3cc(-c4ccccc4)ccc32)c(C)c1CCC(=O)O`, the Potency was 0.67 µM (active). Still for that read-out and setting: the result for `COc1cc(C(=O)O)ccc1NC(=O)C1NC(CC(C)(C)C)C(C#N)(c2ccc(Cl)cc2F)C1c1cccc(Cl)c1F` (stereo unspecified) reads “inactive”; that for `COc1cc2ncc(-c3ccccc3)nc2cc1OC`, “inactive”; that for `O=C(Nc1ccccc1C(=O)NC1CCCCNC1=O)c1cc2ccccc2s1` (stereo unspecified), “inactive”.

`CN(C)C(=O)Nc1cccc(-c2ccc(N(C)C)cc2)c1`: the Potency is 2.67 µM (active). Same read-out and setting: the result for `Cc1nc2cc(C(=O)NCc3ccccn3)nn2c(C)c1Cc1cccc(Cl)c1` reads “inactive”; that for `Cc1cc(N2CCOCC2)ccc1Nc1nc(NC2CCCCC2)c2[nH]cnc2n1`, 1.68 µM (active); that for `Cc1cc(-c2nc3cc(F)ccc3s2)ccc1NC(=O)[C@@H](N)CCCCN`, “inactive”. On the same count and under the same terms, in the case of `COc1ccnc(CS(=O)c2nc3cc(OC(F)F)ccc3[nH]2)c1OC` (stereo unspecified) it was 21.2 µM (active); in that of `C=C1C(=O)O[C@H]2CC(=C)[C@H]3CC[C@@](C)(O)[C@@H]3CC12` (stereo partly specified), 5.32 µM (active).

The test system of a further experiment is Nanoluciferase (engineered Oplophorus gracilirostris luciferase). The experiment can be described thus: Primary Nanoluciferase (NLuc) qHTS assay for identification of artifact compounds. (AID 1845222). The settings on record: NLuc-conditioned medium, Nano-Glo luminescence, 5 min; series mostly up to 54.1 µM. The method, boiled down:
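Compounds are pinned into diluted (1:55) conditioned medium of NLuc-expressing S16 cells and held 15 min at room temperature protected from light. Nano-Glo substrate follows, and luminescence is read 5 min later.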
On to `CCn1c(=O)c(-c2ccc(-c3cncs3)cc2Cl)cc2cnc(Nc3ccc(N4CCN(C)CC4)cc3)nc21`, for which the Potency result was “inactive”. On the same count and under the same terms, in the case of `CC1(C)CC[C@]2(C(=O)O)CC[C@]3(C)C(=CCC4[C@@]5(C)C[C@@H](O)[C@H](O)C(CO)(CO)C5CC[C@]43C)C2[C@@H]1O` (stereo partly specified) it was “inactive”; in that of `O=C1C[C@]23C=CCN4CCC5c6cc7c(cc6N1[C@@]5(CC2)C43)OCO7` (stereo partly specified), “inactive”; in that of `CN(C)S(=O)(=O)c1ccc(NC(=S)N2CCC(C(O)(c3ccccc3)c3ccccc3)CC2)cc1`, “inactive”. On the same count and under the same terms, in the case of `NS(=O)(=O)c1ccc(N2N=C(c3ccccc3)CC2c2ccccc2)cc1` (stereo unspecified) it was “inactive”; in that of `C#CCNCc1cc2cc(OCc3ccccc3)ccc2[nH]1`, “inactive”. Same read-out and setting: the result for `Nc1nc2c(s1)CCN(Cc1ccc(Cl)cc1)CC2` reads “inactive”; that for `Cc1nc2ccc(CN(C)c3ccc(C(=O)NC(CCC(=O)O)C(=O)O)s3)cc2c(=O)[nH]1` (stereo unspecified), “inactive”. In the case of `CCCCCc1ccc(/C=C/C(=O)Nc2cc(Cl)ccc2C(=O)O)cc1`, the Potency result is “inactive”. Regarding `CC(=O)Nc1nc(C)c(-c2nc(N3CCCC(O)C3)no2)s1` (stereo unspecified), the Potency entry is “inactive”.

For `NC(=O)c1cccc2[nH]c(-c3ccc(C4CCCN4)cc3F)nc12` (stereo unspecified), the Potency result was “inactive”. In the case of `COc1cc(C2OC(c3ccc(OC)c(OC)c3)C(C)C2C)ccc1O` (stereo unspecified), the Potency entry was “inactive”.

As for `NCC1CCN(c2nccc(-c3ccc4ccccc4c3)n2)CC1`, the Potency entry was “inactive”. `C[C@@H](c1ccc2nccn2c1)n1nnc2ncc(-c3cnn(C)c3)nc21`: the Potency entry is “inactive”. Still for that read-out and setting: the result for `Cc1cc(C)c2c(c1)C(N(Cc1cc(C(F)(F)F)cc(C(F)(F)F)c1)c1nnn(C)n1)CCCN2CC1CCC(C(=O)O)CC1` (stereo unspecified) reads “inactive”. Turning to `COc1cc(-c2cn(C3CCc4c(F)cccc4N(CC(F)(F)F)C3=O)nn2)ccc1-n1cnc(C)c1` (stereo unspecified), the Potency entry is “inactive”. Same read-out and setting: the result for `Cc1cc2occ(CN(C)CCN(C)Cc3cn(-c4cccc(C(F)(F)F)c4)c4ccccc34)c(=O)c2cc1C` reads “inactive”.

In the case of `C=CC(C)(C)C12CC3C(=O)N4C(CC5(C(C)(C)C=C)c6ccccc6NC45)C(=O)N3C1Nc1ccccc12` (stereo unspecified), the Potency entry is “inactive”.

With `CCN(CC)C(=O)C(c1ccccc1)N1CCN(c2ccc(NC(=O)c3ccccc3-c3cccnc3)cc2F)CC1` (stereo unspecified), the Potency entry was “inactive”. Turning to `COc1cc2nc(N3CCN(C(=O)COc4c(OC)cccc4C(C)C)CC3)nc(N)c2cc1OC`, the Potency result is “inactive”.

On to `C=CC(=O)N1CCCC(n2nc(-c3ccc(Oc4ccccc4)cc3)c3c(N)ncnc32)C1` (stereo unspecified), for which the Potency entry was “inactive”. Same read-out and setting: in the case of `CCOC(=O)N1c2ccc(C(F)(F)F)cc2C(N(Cc2cc(C(F)(F)F)cc(C(F)(F)F)c2)C(=O)OC)CC1CC` (stereo unspecified) it was “inactive”; in that of `COc1cc(C(=O)O)ccc1NC(=O)C1NC(CC(C)(C)C)C(C#N)(c2ccc(Cl)cc2F)C1c1cccc(Cl)c1F` (stereo unspecified), “inactive”.
